Test results taken from PubChem BioAssay (NCI).
The panel holds about 79,000 compounds, 15% with a hit somewhere; the sample as a whole holds those more often. Active and inactive are the calls of the source. Cut-off read from the data, not from the text of the source: active = growth inhibition above about 70%; inactive = the rest.

What was measured:
[1] = NCI Yeast Anticancer Drug Screen. Data for the rad52 strain (AID 147);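 note: 0% = growth of vehicle-treated control cultures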; conditions: S. cerevisiae rad52 mutant growth inhibition, hits give high values
In short: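 Screen used a yeast mutant impaired in DNA repair. After compound exposure, growth was measured. Values reflect inhibition compared with vehicle-treated cells.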

[2] = NCI Yeast Anticancer Drug Screen. Data for the wt1 strain (AID 149);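 note: 0% = growth of vehicle-treated wt1 cultures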; conditions: S. cerevisiae wt1 strain (SPY 50644) growth inhibition, hits give high values
In short: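 Growth inhibition read against vehicle controls after compound exposure of the wt1 yeast strain.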

[3] = NCI Yeast Anticancer Drug Screen. Data for the rad50EPP+ strain (AID 151);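 note: 0% = growth of vehicle-treated control cultures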; conditions: S. cerevisiae rad50 mutant strain, hits give high values
In short: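 Exposing the rad50EPP+ strain to each compound, growth was compared with vehicle-only cultures to give inhibition.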

[4] = NCI Yeast Anticancer Drug Screen. Data for the rad50 strain (AID 155);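 note: 0% = growth of vehicle-only cultures of the same strain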; conditions: S. cerevisiae rad50 strain growth inhibition, hits give high values
In short: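 Readout: growth inhibition relative to vehicle-treated cultures. Compound exposure was carried out in a genetically defined yeast strain deficient in DNA damage repair.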

[5] = NCI Yeast Anticancer Drug Screen. Data for the mec2-1 strain (AID 157); conditions: S. cerevisiae mec2-1 strain, hits give high values
In short: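 Readout is yeast growth inhibition, normalised to vehicle-treated controls, in the mec2-1 strain exposed to compound.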

[6] = NCI Yeast Anticancer Drug Screen. Data for the rad14 strain (AID 159);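 note: 0% = growth of vehicle-treated control cultures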; conditions: S. cerevisiae rad14 strain growth inhibition, hits give high values
In short: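 Growth inhibition vs vehicle controls; genetically altered yeast strain (DNA damage repair defect) treated with test compounds.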

[7] = NCI Yeast Anticancer Drug Screen. Data for the sgs1 mgt1 strain (AID 161);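 note: 0% = growth of cultures given vehicle only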; conditions: S. cerevisiae sgs1 mgt1 strain, hits give high values
In short: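 Yeast cells carrying a defined DNA-repair defect were exposed to test compounds. Growth inhibition was measured relative to vehicle-treated controls.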

[8] = NCI Yeast Anticancer Drug Screen. Data for the CLN2oe strain (AID 163);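 note: 0% = growth of vehicle-only control cultures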; conditions: S. cerevisiae CLN2oe strain, hits give high values
In short: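 Values reflect how much compound exposure reduced yeast growth, referenced to vehicle-exposed cells. Assay organism is a strain with a defined genetic change affecting cell-cycle control.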

[9] = NCI Yeast Anticancer Drug Screen. Data for the cln2 rad14 strain (AID 165);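 note: 0% = growth equal to vehicle treated cultures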; conditions: S. cerevisiae cln2 rad14 strain, hits give high values
In short: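 Relative to vehicle controls, growth inhibition of compound-treated cln2 rad14 yeast was recorded.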

[10] = NCI Yeast Anticancer Drug Screen. Data for the bub3 strain (AID 167); conditions: S. cerevisiae bub3 mutant strain, hits give high values
In short: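 Readout: yeast growth inhibition, expressed relative to vehicle-only wells. The test organism is a mutant strain from a panel with lesions in DNA repair or checkpoint genes.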

[11] = NCI Yeast Anticancer Drug Screen. Data for the wt2 strain (AID 169);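 note: 0% = growth of vehicle-treated yeast cultures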; conditions: S. cerevisiae wt2 strain growth inhibition, hits give high values
In short: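 Values express reduction in yeast growth under compound treatment, referenced to vehicle-treated cells.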

[12] = NCI Yeast Anticancer Drug Screen. Data for the mlh1 strain (AID 171);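 note: 0% = growth of vehicle-treated control cultures of the same strain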; conditions: S. cerevisiae mlh1 strain growth inhibition, hits give high values
In short: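 Steps: expose the defined-mutant yeast strain to compound; expose a parallel culture to vehicle; measure growth; express compound effect as inhibition relative to the vehicle culture.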

[13] = NCI Yeast Anticancer Drug Screen. Data for the sgs1 strain (AID 173);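 note: 0% = growth of vehicle-only control cultures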; conditions: S. cerevisiae sgs1 mutant, hits give high values
In short: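 Treat defined-mutant yeast with compound; measure growth; calculate inhibition relative to vehicle-treated cells.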

[14] = NCI Yeast Anticancer Drug Screen. Data for the mlh1 rad18 strain (AID 175); conditions: S. cerevisiae mlh1 rad18 strain growth inhibition, hits give high values
In short: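 Test agents were incubated with a yeast strain of defined genotype (DNA damage repair defect). Inhibition of growth was derived by comparison with vehicle-exposed cultures.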

[15] = NCI Yeast Anticancer Drug Screen. Data for the rad18 strain (AID 177); conditions: S. cerevisiae rad18 mutant growth inhibition, hits give high values
In short: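 A genetically defined yeast mutant impaired in DNA damage repair was treated with test compounds, then its growth was measured against cultures receiving vehicle alone.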

[16] = at 5.0 µM (retest, dose inferred, filed as 0.5)
[17] = at 50.0 µM (retest, dose inferred, filed as 5.0)

Measured: growth inhibition

Cc1ccc(S(=O)(=O)Nc2cccc3cccnc23)cc1
active: [1]; at 33.0 µM 75% | [2]; at 33.0 µM 71% | [4]; at 33.0 µM 79% | [4]; [17] 97% | [4]; at 100.0 µM 84% | [5]; at 33.0 µM 79% | [5]; [17] 98% | [6]; at 33.0 µM 72% | [12]; at 33.0 µM 78% | [13]; at 33.0 µM 82% | [14]; [17] 100% | [14]; at 50.0 µM 71%
inactive: [1]; at 1.2 µM 10% | [1]; at 3.7 µM 14% | [1]; at 11.0 µM 25% | [1]; at 100.0 µM 52% | [2]; at 1.2 µM 15% | [2]; at 3.7 µM 14% | [2]; at 11.0 µM 18% | [2]; at 100.0 µM 39% | [3]; at 1.2 µM 16% | [3]; at 3.7 µM 17% | [3]; at 11.0 µM 16% | [3]; at 33.0 µM 62% | [3]; at 100.0 µM 66% | [4]; at 1.2 µM 15% | [4]; at 3.7 µM 25% | [4]; [16] 46% | [4]; at 11.0 µM 22% | [4]; at 50.0 µM 46% | [5]; at 1.2 µM 7% | [5]; at 3.7 µM 18% | [5]; [16] 49% | [5]; at 11.0 µM 23% | [5]; at 50.0 µM 20.2% | [5]; at 100.0 µM 60% | [6]; at 1.2 µM -19% | [6]; at 3.7 µM -16% | [6]; at 11.0 µM 16% | [6]; at 100.0 µM 56% | [7]; [16] -15% | [7]; [17] 41% | [7]; at 50.0 µM 59% | [8]; at 1.2 µM 15% | [8]; at 3.7 µM 12% | [8]; at 11.0 µM 41% | [8]; at 33.0 µM 69% | [8]; at 100.0 µM 46% | [9]; [16] 25% | [9]; [17] 54% | [9]; at 50.0 µM 48% | [10]; at 1.2 µM -11% | [10]; at 3.7 µM -14% | [10]; [16] 29% | [10]; at 11.0 µM -3% | [10]; at 33.0 µM 50% | [10]; [17] 23% | [10]; at 50.0 µM 27.7% | [10]; at 100.0 µM 15% | [11]; at 1.2 µM -13% | [11]; at 3.7 µM -5% | [11]; at 11.0 µM 8% | [11]; at 33.0 µM 53% | [11]; at 100.0 µM 59% | [12]; at 1.2 µM 14% | [12]; at 3.7 µM 3% | [12]; at 11.0 µM 9% | [12]; at 100.0 µM 62% | [13]; at 1.2 µM 1% | [13]; at 3.7 µM 4% | [13]; at 11.0 µM 44% | [13]; at 100.0 µM 63% | [14]; [16] 44%

NC(=S)N1N=C2c3ccccc3CC[C@H]2[C@@H]1c1ccc(Cl)cc1
active: [1]; at 100.0 µM 88% | [2]; at 100.0 µM 90% | [4]; [17] 78% | [4]; at 50.0 µM 83% | [4]; at 100.0 µM 85% | [5]; [17] 90% | [5]; at 50.0 µM 85.8% | [5]; at 100.0 µM 88% | [6]; at 100.0 µM 82% | [7]; [17] 79% | [7]; at 50.0 µM 84.8% | [8]; at 100.0 µM 86% | [9]; [17] 91% | [9]; at 50.0 µM 84.7% | [10]; [17] 93% | [10]; at 50.0 µM 83.2% | [10]; at 100.0 µM 89% | [11]; at 100.0 µM 89% | [12]; at 100.0 µM 89% | [13]; at 100.0 µM 91% | [14]; [17] 93% | [14]; at 50.0 µM 80.2% | [15]; at 100.0 µM 89%
inactive: [1]; at 1.2 µM 26% | [1]; at 3.7 µM 31% | [1]; at 11.0 µM 39% | [1]; at 33.0 µM 48% | [2]; at 1.2 µM 11% | [2]; at 3.7 µM 9% | [2]; at 11.0 µM 31% | [2]; at 33.0 µM 46% | [3]; at 1.2 µM -14% | [3]; at 3.7 µM -10% | [3]; at 11.0 µM -14% | [3]; at 33.0 µM 8% | [3]; at 100.0 µM 37% | [4]; at 1.2 µM -6% | [4]; at 3.7 µM -2% | [4]; [16] -20% | [4]; at 11.0 µM 29% | [4]; at 33.0 µM 36% | [5]; at 1.2 µM -17% | [5]; at 3.7 µM 9% | [5]; [16] 7% | [5]; at 11.0 µM 23% | [5]; at 33.0 µM 58% | [6]; at 1.2 µM -28% | [6]; at 3.7 µM -20% | [6]; at 11.0 µM -10% | [6]; at 33.0 µM -3% | [7]; [16] -15% | [8]; at 1.2 µM -6% | [8]; at 3.7 µM -10% | [8]; at 11.0 µM 18% | [8]; at 33.0 µM 42% | [9]; [16] 12% | [10]; at 1.2 µM -12% | [10]; at 3.7 µM 9% | [10]; [16] 34% | [10]; at 11.0 µM 26% | [10]; at 33.0 µM 46% | [11]; at 1.2 µM 8% | [11]; at 3.7 µM 14% | [11]; at 11.0 µM 11% | [11]; at 33.0 µM 35% | [12]; at 1.2 µM 2% | [12]; at 3.7 µM 2% | [12]; at 11.0 µM 28% | [12]; at 33.0 µM 51% | [13]; at 1.2 µM 22% | [13]; at 3.7 µM 33% | [13]; at 11.0 µM 46% | [13]; at 33.0 µM 67% | [14]; [16] 7% | [15]; at 1.2 µM 1% | [15]; at 3.7 µM 8% | [15]; at 11.0 µM -9% | [15]; at 33.0 µM 45%
